Among the data in PubChem BioAssay (NCI) are growth values, retold here.

Each structure is given as a SMILES string. Compounds without any hit were thinned out: in the full panel of roughly 83,000, 20% have a hit.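 Cell lines were cultured in 96-well plates, exposed to a single compound concentration, and assessed for percent growth 48 hours later.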 Unmarked numbers belong to inactive results. Activity calls are given as the source filed them. Rule for the calls: active = growth percent below 10; inactive = the rest.

Among the test systems are SR leukemia; RPMI-8226 leukemia; OVCAR-8 ovarian; OVCAR-5 ovarian; OVCAR-4 ovarian; SK-OV-3 ovarian; IGROV1 ovarian; OVCAR-3 ovarian; NCI/ADR-RES ovarian; T-47D breast; BT-549 breast; MDA-MB-435 melanoma; MCF7 breast; HCT-116 colon; KM12 colon; HS 578T breast; SW-620 colon; HCC-2998 colon.
What all share (assay): NCI-60 one-dose screen, 48 h (100 = growth as untreated, 0 = no growth, -100 = all killed)
What all share (conditions): 10 µM unless noted

On to `COC1=C(Br)C(=O)C(OC)=C(Br)C1=O`, for which the growth in the test on SR leukemia is 42.7%; in the test on RPMI-8226 leukemia it was 101%; in the test with OVCAR-8 ovarian it was 105%; in the test on OVCAR-5 ovarian, 113%; in the test on OVCAR-4 ovarian, 96.8%; in the test on SK-OV-3 ovarian, 110%. Besides, the growth in the test with IGROV1 ovarian was 111%; in the test on OVCAR-3 ovarian, 91%; in the test on NCI/ADR-RES ovarian, 104%; with T-47D breast, 106%; in the test on BT-549 breast it was 95.9%; with MDA-MB-435 melanoma, 105%. Besides, the results for the growth in the test on MCF7 breast, with HCT-116 colon and in the test on KM12 colon were 83%, 90.1% and 101%, respectively.

For `O=C(/C(=C(\C(=O)c1ccccc1)c1ccccc1)c1ccccc1)c1ccccc1`, the growth in the test on SR leukemia was 31.6%; in the test with RPMI-8226 leukemia, 18.7%; in the test with OVCAR-8 ovarian, 41.6%; in the test with OVCAR-5 ovarian it was 100%; in the test with OVCAR-4 ovarian it was 55.8%; in the test on SK-OV-3 ovarian, 82.5%. For the same compound, the growth in the test on IGROV1 ovarian was 69%; with OVCAR-3 ovarian, 40.8%; in the test on HS 578T breast it was 76.6%; in the test on MDA-MB-435 melanoma it was 73.6%; in the test with SW-620 colon, 38.5%; in the test on MCF7 breast, 42.6%. For the same compound, the growth is 14.1% in the test with HCT-116 colon, 52% in the test with HCC-2998 colon and 17.1% in the test on KM12 colon.

Take `O=C1CCN2C(=O)Nc3ccccc3C2C1` (stereo not drawn): the growth in the test with SR leukemia was 96.8%; in the test with RPMI-8226 leukemia, 111%; in the test on OVCAR-8 ovarian it was 105%; in the test with OVCAR-5 ovarian, 90%; with OVCAR-4 ovarian, 97.6%; with SK-OV-3 ovarian, 101%. In addition, the growth is 102% with IGROV1 ovarian; 111% in the test with OVCAR-3 ovarian; 103% in the test with HS 578T breast; 100% with T-47D breast; 109% in the test on BT-549 breast; 97.5% in the test on MDA-MB-435 melanoma. Moreover, the growth in the test on SW-620 colon was 99.8%; in the test with MCF7 breast, 95.3%; with HCT-116 colon, 98.6%; with HCC-2998 colon, 100%; in the test with KM12 colon it was 106%.

For `C[C@@H](C(=O)O)c1ccc2c3cc(Cl)ccc3n(Cc3cc(=O)oc4ccc(Cl)cc34)c2c1`, the growth with SR leukemia was 94.7%; with RPMI-8226 leukemia it was 109%; in the test on OVCAR-8 ovarian, 105%; with OVCAR-5 ovarian, 97.3%; in the test on OVCAR-4 ovarian, 98.9%; in the test with SK-OV-3 ovarian, 96.9%. In addition, the growth in the test on OVCAR-3 ovarian is 98.7%; in the test on HS 578T breast it was 101%; with NCI/ADR-RES ovarian, 98.3%; in the test on T-47D breast, 86.8%; with BT-549 breast, 86.7%; in the test with MDA-MB-435 melanoma, 104%. Besides, the growth with SW-620 colon is 107%; with MCF7 breast it was 90.7%; with HCT-116 colon it was 87.8%; in the test on HCC-2998 colon it was 101%; in the test with KM12 colon, 99%.

For `O=C(/C=C\c1ccc2c(c1)OCO2)/C=C/c1ccc2c(c1)OCO2`, the growth in the test on SR leukemia was 10.5%; in the test with RPMI-8226 leukemia, -9.97% (active); in the test on OVCAR-8 ovarian, 101%; with OVCAR-5 ovarian, 108%; with OVCAR-4 ovarian it was 84.9%; in the test with SK-OV-3 ovarian, 92%. The growth with IGROV1 ovarian is 88.9%; in the test with OVCAR-3 ovarian, 69.5%; in the test with NCI/ADR-RES ovarian it was 92.1%; with T-47D breast, 75.6%; in the test with BT-549 breast, 67.2%; in the test on MDA-MB-435 melanoma it was 17%. Besides, the growth in the test with MCF7 breast was 13.2%; in the test on HCT-116 colon, -12.5% (active); in the test on HCC-2998 colon it was 41.4%; in the test on KM12 colon, 8.55% (active).

For the compound `COC(=O)[C@]12CC[C@@H](C)[C@H](C)[C@@H]1C1=CC[C@@H]3[C@@]4(C)CC(=O)[C@H](OC(=O)c5ccco5)[C@@]5(C)COC(=C45)C[C@@]3(C)[C@]1(C)CC2`, the growth in the test with SR leukemia is 25.8%; with RPMI-8226 leukemia it was 24.4%; in the test with OVCAR-8 ovarian it was 28.5%; with OVCAR-5 ovarian, 69.2%; in the test on OVCAR-4 ovarian, 19.6%; in the test on SK-OV-3 ovarian, 36.1%. Also, the growth in the test with IGROV1 ovarian was 53%; in the test on OVCAR-3 ovarian, 43.5%; in the test on HS 578T breast, 61.4%; in the test with T-47D breast, 1.72% (active); in the test with BT-549 breast it was 25.9%; in the test with MDA-MB-435 melanoma it was 21.4%. The growth in the test with SW-620 colon was 31.2%; in the test with MCF7 breast, 15.7%; with HCT-116 colon it was 16.4%; in the test on HCC-2998 colon it was 52.3%; in the test on KM12 colon, 27.9%.

As to `NCCn1cc(-c2nc(-c3c[nH]c4ncccc34)cs2)c2cc(F)ccc21`, the growth was -5.68% (active) with SR leukemia; 59.2% in the test with RPMI-8226 leukemia; 76.1% with OVCAR-8 ovarian; 92.6% with OVCAR-5 ovarian; 59.8% in the test on OVCAR-4 ovarian; 78.9% in the test on SK-OV-3 ovarian. In addition, the growth was 85.6% in the test on OVCAR-3 ovarian; 81.9% in the test on HS 578T breast; 86.4% in the test with NCI/ADR-RES ovarian; 26.3% with T-47D breast; 95.7% with BT-549 breast; 81.7% in the test with MDA-MB-435 melanoma. Moreover, the growth in the test on SW-620 colon was 50.2%; in the test with MCF7 breast it was 57.2%; in the test with HCT-116 colon, 61.4%; in the test on HCC-2998 colon, 96.2%; in the test with KM12 colon it was 65.6%.

As to `CN1CCN(c2nc(-c3cccc4ccccc34)nc3sc4c(c23)CCCCCC4)CC1`, the growth in the test with SR leukemia is 47.1%; in the test with RPMI-8226 leukemia, 79.3%; in the test with OVCAR-8 ovarian, 93%; in the test on OVCAR-5 ovarian it was 90.2%; in the test with OVCAR-4 ovarian, 83.8%; with SK-OV-3 ovarian, 89.2%. Moreover, the growth with IGROV1 ovarian is 72.6%; in the test on HS 578T breast it was 86.1%; in the test with NCI/ADR-RES ovarian, 87.4%; in the test with T-47D breast, 67.2%; in the test on BT-549 breast, 91.9%; with MDA-MB-435 melanoma, 93.3%. Moreover, the growth with SW-620 colon was 83.8%; in the test with MCF7 breast, 68.2%; with HCT-116 colon it was 67.9%; in the test with HCC-2998 colon, 95.8%; in the test with KM12 colon, 98.8%.

On to `COc1ccc2c(c1)c(-c1nc(-c3cn(C)c4ncccc34)cs1)cn2CCCN1CCCCC1`, for which the growth in the test with SR leukemia is -39.1% (active); in the test with RPMI-8226 leukemia, -8.74% (active); in the test with OVCAR-8 ovarian it was 59.6%; in the test with OVCAR-5 ovarian, 85.3%; in the test with OVCAR-4 ovarian it was 74.7%; in the test on SK-OV-3 ovarian, 89.8%. The growth in the test on OVCAR-3 ovarian was -52.1% (active); with HS 578T breast it was 73.7%; in the test with NCI/ADR-RES ovarian, 69.5%; in the test with T-47D breast, 64%; in the test on BT-549 breast it was 80.5%; in the test with MDA-MB-435 melanoma, 26%. Also, the growth in the test with SW-620 colon is -22.9% (active); in the test on MCF7 breast, 34%; in the test with HCT-116 colon it was -93.2% (active); in the test with HCC-2998 colon, 102%; in the test on KM12 colon, 57.4%.
